These results are taken from ChEMBL document CHEMBL4513141, “CO-ADD screening of NIH (USA) - Clinical Collection” (2021).

Entries with a potency or affinity are not part of this list.

In the test the test system is Cryptococcus neoformans. The conditions noted are these: Concentration 20 uM; ASSAY_TEST Inhibition of Fungal Growth; detection method Resazurin; Absorption (OD600-OD570); plate type 384well; NBS; CORNING #3640. (Resazurin is reduced to fluorescent resorufin, in cell work by metabolically active cells.)
With `C[C@]12C[C@H](O)[C@H]3[C@@H](CCC4=CC(=O)CC[C@@]43C)[C@@H]1CC[C@@H]2C(=O)CO` [CORTICOSTERONE], the Inhibition was -3.25%. For the compound `C[C@H](CS)C(=O)N1CCC[C@H]1C(=O)O` [CAPTOPRIL], the Inhibition is reported as 1.67%. On to `NS(=O)(=O)c1cc2c(cc1Cl)NCNS2(=O)=O` [HYDROCHLOROTHIAZIDE], for which the Inhibition was -7.59%. Next, `CC[C@]1(O)C[C@@H]2CN(CCc3c([nH]c4ccccc34)[C@@](C(=O)OC)(c3cc4c(cc3OC)N(C)[C@H]3[C@@](O)(C(N)=O)[C@H](O)[C@]5(CC)C=CCN6CC[C@]43[C@@H]65)C2)C1.O=S(=O)(O)O` [VINDESINE SULFATE]: 0.45%. Next, `CCOC(=O)C1(CCCCCCOc2ccc(Cl)cc2)CO1` (stereo not drawn) [rac-ETOMOXIR]: -1.88%; `CC1(C)S[C@@H]2[C@H](NC(=O)[C@H](N)c3ccc(O)cc3)C(=O)N2[C@H]1C(=O)O` [AMOXICILLIN]: -2.09%. Take `CNCC[C@H](Oc1cccc2ccccc12)c1cccs1.Cl` [DULOXETINE HYDROCHLORIDE]: the Inhibition is given as -2.99%.

For `CN(C)CCOC(C)(c1ccccc1)c1ccccn1.O=C(O)CCC(=O)O` (stereo not drawn) [DOXYLAMINE SUCCINATE], the Inhibition is given as -8.18%. Take `Cl.Clc1cccc(Cl)c1NC1=NCCN1` [CLONIDINE HYDROCHLORIDE]: the Inhibition is reported as -10.31%. On to `COc1cc(N)c(Cl)cc1C(=O)N[C@@H]1CCN(CCCOc2ccc(F)cc2)C[C@@H]1OC.O` [(R,S)-CISAPRIDE MONOHYDRATE], for which the Inhibition stood at 3.24%. Next, `CC1(C)O[C@@H]2C[C@H]3[C@@H]4CCC5=CC(=O)C=C[C@]5(C)[C@@]4(F)[C@@H](O)C[C@]3(C)[C@]2(C(=O)CO)O1` [TRIAMCINOLONE ACETONIDE]: -5.82%; `CCOC(=O)c1ccc(OC(=O)CCCCCN=C(N)N)cc1.CS(=O)(=O)O`: -7.27%; `C[C@@H]1O[C@@H](OC[C@H]2O[C@@H](Oc3c(-c4ccc(O)c(O)c4)oc4cc(O)cc(O)c4c3=O)[C@H](O)[C@@H](O)[C@@H]2O)[C@H](O)[C@H](O)[C@H]1O` [RUTIN]: -5.7%. With `CCS(=O)(=O)CCn1c([N+](=O)[O-])cnc1C` [TINIDAZOLE], the Inhibition is reported as -11.27%. Regarding `COc1ccccc1OCCNCC(O)COc1cccc2[nH]c3ccccc3c12` (stereo not drawn) [CARVEDILOL], the Inhibition amounted to 1.85%. Consider `C#C[C@]1(O)CC[C@H]2[C@@H]3CCc4cc(OC)ccc4[C@H]3CC[C@@]21C` [MESTRANOL], for which the Inhibition is -7.53%. With `COc1cc(C[C@@H](CO)[C@H](CO)Cc2ccc(O)c(OC)c2)ccc1O` [(+)-SECOISOLARICIRESINOL], the Inhibition came to 1.62%. `CCCc1cc(=O)[nH]c(=S)[nH]1` [PROPYLTHIOURACIL]: the Inhibition is recorded as -1.39%.

For `CN(CCO)CC(O)Cn1cnc2c1c(=O)n(C)c(=O)n2C.O=C(O)c1cccnc1` (stereo not drawn) [XANTHINOL NIACINATE], the Inhibition is -2.36%. Next, `CN1CCN(CCCN2c3ccccc3Sc3ccc(C(F)(F)F)cc32)CC1.Cl.Cl` [TRIFLUOPERAZINE HYDROCHLORIDE]: -7.04%; `CCC(C)(C)C(=O)O[C@H]1C[C@@H](C)C=C2C=C[C@H](C)[C@H](CC[C@@H]3C[C@@H](O)CC(=O)O3)[C@H]21` [SIMVASTATIN]: 3.41%; `COC(=O)C1=C(C)NC(C)=C(C(=O)O[C@@H]2CCCN(Cc3ccccc3)C2)[C@@H]1c1cccc([N+](=O)[O-])c1.Cl`: -18.39%.

Consider `CN(C)CCC(c1ccc(Cl)cc1)c1ccccn1.O=C(O)/C=C\C(=O)O` (stereo not drawn) [CHLORPHENIRAMINE MALEATE], for which the Inhibition is on record as 0.1%.

Consider `Cl.O.O=C1N(c2ccccc2)c2ccccc2C1(Cc1ccncc1)Cc1ccncc1`, for which the Inhibition is listed as -6.67%. Take `CN(Cc1cnc2nc(N)nc(N)c2n1)c1ccc(C(=O)N[C@@H](CCC(=O)O)C(=O)O)cc1.O`: the Inhibition is reported as -1.89%. The value for `Cc1sc(N)c(C(=O)c2cccc(C(F)(F)F)c2)c1C` was -0.97%; that for `CS(=O)(=O)O.Cc1ccc(NC(=O)c2ccc(CN3CCN(C)CC3)cc2)cc1Nc1nccc(-c2cccnc2)n1` [IMATINIB MESYLATE] was 9.11%; that for `NS(=O)(=O)c1cc(C(=O)O)c(NCc2ccco2)cc1Cl` [FUROSEMIDE] was -7.53%.

Consider `Nc1nc(Cl)nc2c1ncn2[C@@H]1O[C@H](CO)[C@@H](O)[C@H]1O`, for which the Inhibition is 0.98%. On to `Cl.NC[C@H]1CC[C@H](C(=O)Oc2ccc(CCC(=O)O)cc2)CC1` [CETRAXATE HYDROCHLORIDE], for which the Inhibition was -5.7%.

Regarding `C=CCc1ccc(O)c(-c2ccc(O)c(CC=C)c2)c1` [HONOKIOL], the Inhibition is reported as 0.25%. The value for `O=c1c(O[C@@H]2O[C@H](CO)[C@@H](O)[C@H](O)[C@H]2O)c(-c2ccc(O)c(O)c2)oc2cc(O)cc(O)c12` [ISOQUERCETIN] was 3.22%; that for `C=C(CC)C(=O)c1ccc(OCC(=O)O)c(Cl)c1Cl` [ETHACRYNIC ACID] was -8.91%; that for `C[C@]12C=CC(=O)C=C1CC[C@@H]1[C@@H]2[C@@H](O)C[C@@]2(C)[C@H]1CC[C@]2(O)C(=O)CO` [PREDNISOLONE] was -7.92%. As for `O=C(O)c1cc(-c2ccc(F)cc2F)ccc1O` [DIFLUNISAL], the Inhibition is on record as -3.56%. Turning to `CC(C)[C@H](N)C(=O)OCCOCn1cnc2c(=O)nc(N)[nH]c21.Cl` [VALACYCLOVIR HYDROCHLORIDE], the Inhibition is -5.07%.

In the case of `CC1(C)S[C@@H]2[C@H](/N=C/N3CCCCCC3)C(=O)N2[C@H]1C(=O)O` [AMDINOCILLIN], the Inhibition is -5.88%. The value for `CCC(=O)OCC(=O)[C@@]1(OC(=O)CC)[C@@H](C)C[C@H]2[C@@H]3CCC4=CC(=O)C=C[C@]4(C)[C@@]3(Cl)[C@@H](O)C[C@@]21C` [BECLOMETHASONE DIPROPIONATE] was 1.67%.

Broadly, the Inhibition is the drop in the measured response relative to a control, in per cent.
